GPR151 ag – activators of human GPR151. Q8TDV0. PathHunter beta-arrestin GPR151 cells, luminescence. activation, % at 11.2 µM. 650,000 tested, 1% active. AID 1508602; in the data active = activation above about 4.9%
FBW7 activator – activators of human E3 ligase FBW7; AID 1259310; Q969H0; normalized activity (activation), % at 26.1 µM; 650,000 tested, 0.13% active; AlphaScreen FBW7–phospho-cyclin E peptide binding, activator screen; in the data active = normalized activity above about 1.9%;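 note: purified mutant Fbw7 with reduced substrate affinity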
MITF inh – blocks human microphthalmia-associated transcription factor; O75030; 650,000 tested, 0.91% active; inhibition, % at 2.6 µM; AID 1259374; AlphaScreen MITF homodimerization, bead proximity signal; in the data active = inhibition above about 50%
Target sequence (O75030 whole entry, looked up): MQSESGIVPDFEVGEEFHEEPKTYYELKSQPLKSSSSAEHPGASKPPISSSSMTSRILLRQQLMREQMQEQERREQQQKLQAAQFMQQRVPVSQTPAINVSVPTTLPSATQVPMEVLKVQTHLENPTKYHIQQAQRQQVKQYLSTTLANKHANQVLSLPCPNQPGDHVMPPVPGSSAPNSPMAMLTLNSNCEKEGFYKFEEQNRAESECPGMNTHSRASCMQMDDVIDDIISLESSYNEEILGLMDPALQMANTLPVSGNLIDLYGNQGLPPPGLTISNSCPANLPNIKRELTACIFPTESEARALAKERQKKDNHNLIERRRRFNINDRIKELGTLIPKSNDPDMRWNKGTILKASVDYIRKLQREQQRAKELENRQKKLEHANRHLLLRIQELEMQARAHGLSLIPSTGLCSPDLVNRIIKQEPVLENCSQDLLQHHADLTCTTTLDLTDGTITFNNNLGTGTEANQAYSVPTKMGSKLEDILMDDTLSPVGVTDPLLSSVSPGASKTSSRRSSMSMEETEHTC
TEAD-YAP inh – TEAD-YAP interaction inhibition. HEK-TIYL cells, TEAD-Gal4/YAP UAS-luciferase luminescence. inhibition, % at 9.12 µM. 640,000 tested, 1.4% active. AID 1259422; in the data active = inhibition above about 32%
Large screens that a line does not name were inactive; ! = not confirmed by another sample. Sampled rows, rich in hits. Any-hit rate of the full collection: about 3.5%.

COc1ccc2occ(C(=O)c3oc4ccccc4c3N)c2c1	TEAD-YAP inh 32
Nc1nonc1-c1noc(-c2ccccc2F)n1	none
COc1cccc(C2CC(=O)N3CN(c4ccccc4)CSC3=C2C#N)c1 (stereo not drawn)	none
CN(c1ccccc1)c1ccc(/C=C/[N+](=O)[O-])cc1	TEAD-YAP inh 34
CCc1ccccc1-n1c(C)cc(/C=C2/C(=N)N3C=CSC3=NC2=O)c1C	TEAD-YAP inh 62
Cc1cc(C(=O)CSc2nnc3ccccn23)c(C)n1-c1ccc(Br)cc1	none
C=CCNC(=O)C1CC(=O)N(C2CCCC2)C1 (stereo not drawn)	none
O=C(Nc1cc([N+](=O)[O-])ccc1F)c1sc2ccccc2c1Cl	none
COC(=O)c1ccc(-c2cnc3ccc(NC4CCC(O)CC4)nn23)cc1 (stereo not drawn)	TEAD-YAP inh 41
COCC(C)NC(=O)c1c(C(F)(F)F)nc2ccc(C)cn12 (stereo not drawn)	none
Cn1nc(CC(=O)Nc2c(F)cccc2F)c2ccccc2c1=O	TEAD-YAP inh 41
Oc1c(C(Nc2nccs2)c2cccnc2)ccc2cccnc12 (stereo not drawn)	MITF inh 89, TEAD-YAP inh 67
Fc1ccc(N2CCN(Cc3cccnc3)CC2)cc1	none
CCOC(=O)c1sc(NC(=O)CSc2nnc(CNC(=O)COc3ccccc3)n2C)c(C(=O)OCC)c1C	none
COc1ccc(C2=CC(c3ccc(F)cc3)n3ncnc3N2)cc1 (stereo not drawn)	none
Oc1ccccc1-c1cc(-c2ccccc2)no1	none
COc1cccc(CC(=O)N2CCC3(CC2)OCc2ccccc2O3)c1	none
Cc1ccccc1NC(=O)N1CCC(Cn2cnc3ccccc32)CC1	none
Cc1cccc(N2CCN(C(=O)c3ccncc3)CC2)c1C	TEAD-YAP inh 50
O=C(CN1C(=O)/C(=C\c2ccc(Cl)cc2)Sc2ccccc21)NCc1ccccn1	none
CC(C)(C)C(=O)N1CCN(Cc2nc3ccccc3n2Cc2ccccc2)CC1	none
Cc1ccc(C(C)C)c(OCC(=O)N/N=C/c2ccc(O)cc2)c1	TEAD-YAP inh 48
Cc1c(C(=O)OCC2CCCO2)[nH]c2c1C(=O)CC(c1ccco1)C2 (stereo not drawn)	TEAD-YAP inh 52
COc1ccc(N=C(NN)c2ccc3ccccc3n2)cc1	TEAD-YAP inh 91
CC1=NN(C(=O)COc2ccc(Cl)cc2Cl)C(O)(C(F)(F)F)C1 (stereo not drawn)	none
Oc1cccc(-c2nc3ccccc3[nH]2)c1	TEAD-YAP inh 47
O=C(NCCc1ccc(O)cc1)c1cc(N2CCN(Cc3ccc4c(c3)OCO4)CC2)nc2ccccc12	TEAD-YAP inh 48
CC(C)=C1C2CCC1C(C(=O)Nc1sc3c(c1C(N)=O)CCC(C)C3)C2C(=O)O (stereo not drawn)	none
O=C(c1ccc(F)cc1)N1CCN(c2ccccc2F)CC1	none
CSc1ccc(CN2CCCC(C(=O)Nc3cccc(-n4cnnn4)c3)C2)cc1 (stereo not drawn)	TEAD-YAP inh 37
COc1ccc(-c2csc(NC(=O)C(C)C)c2C(=O)O)cc1	none
O=C(NC1CCCCC1)C(c1ccncc1)N(C(=O)C(F)(F)F)C1CC1 (stereo not drawn)	none
CCNc1nc2c(c(=O)n(C)c(=O)n2C)n1Cc1cccc(C)c1	TEAD-YAP inh 44
CCCCC(=O)NC(c1cccc([N+](=O)[O-])c1)c1ccc2cccnc2c1O (stereo not drawn)	MITF inh 55, TEAD-YAP inh 88
COc1ccc(NC(=O)CSc2nnc(-c3ccncc3)n2C2CCCCC2)cc1	none
Cc1nc2ccccc2n1Cc1nnc(-c2ccccc2)o1	TEAD-YAP inh 40
COP(=O)(OC)c1nc(-c2ccco2)oc1NCc1ccc2c(c1)OCO2	none
Oc1ccc(CCNc2nc(N3CCN(c4ccccn4)CC3)nc3c2ncn3-c2ccsc2)cc1	TEAD-YAP inh 53
O=C(c1ccccc1)c1ccc(OCCCCN2CCOCC2)cc1	none
CCCN(C(=O)c1coc(=O)c2ccccc12)c1ccccc1C	TEAD-YAP inh 38
CC1=C(C(=O)OC(C)C)C(c2cccs2)C2=C(CC(c3ccccc3)CC2=O)N1 (stereo not drawn)	TEAD-YAP inh 41.8
COCCn1c(C)cc(C(=O)COC(=O)c2ccccc2Nc2ccccc2)c1C	TEAD-YAP inh 75
COC(=O)COc1ccc2c(C)c(C)c(=O)oc2c1C	none
Cc1ccc(S(=O)(=O)N2CCCCC2CCNC(=O)C(=O)NCc2cccnc2)cc1 (stereo not drawn)	TEAD-YAP inh 36
C=CCc1cccc(/C=N/NC(=O)c2cccnc2)c1O	none
Cn1cc(-c2ccc3cnc(Nc4ccc(-n5cnc(N6CCOCC6)n5)cc4)nc3c2OCCN2CCOCC2)cn1	TEAD-YAP inh 96
COc1ccc(S(=O)(=O)NCCc2csc3nc(-c4ccccc4)nn23)cc1F	none
CC(=O)c1ccc(NC(=O)CSc2ccc3nnc(-c4cccs4)n3n2)cc1	none
Cc1cc(C)nc(SCC(=O)OC2CC(C)CCC2C(C)C)n1 (stereo not drawn)	none
O=C(NN=C1CCCCC1)c1n[nH]c2c1CCC2	TEAD-YAP inh 57
c1cc2[nH]snc2c2nc(C3CC3)nc12	TEAD-YAP inh 38
COCCn1c(C)cc(C(=O)COC(=O)c2cccc(Oc3ccccc3)c2)c1C	none
Cc1ccc(NC(=O)c2ccccc2)s1	TEAD-YAP inh 57
Oc1cccc2ccc(/C=C/c3ccccc3)nc12	TEAD-YAP inh 32
COc1ccc(-c2nc(NCCCN3CCCC3=O)c3ncn(-c4ccccc4)c3n2)cn1	TEAD-YAP inh 55
CC12C=CC(C)(O1)C1C(=O)N(c3ccccc3)C(=O)C12 (stereo not drawn)	none
CN(CCO)c1nc(-c2ccccc2)c2cc(Br)ccc2n1	none
Cc1csc(NC(=O)CCN2C(=O)/C(=C/C=C/c3ccccc3)SC2=S)n1	MITF inh 60.7
CCc1ccc(N(CC(=O)NC(C)CC)S(C)(=O)=O)cc1 (stereo not drawn)	FBW7 activator 1.9
COCc1cc(C)nc2sc(C(=O)Nc3cccc(Br)c3)c(N)c12	none
O=C(NCc1ccco1)C1CC12CCN(Cc1nc(-c3ccccc3)cs1)CC2 (stereo not drawn)	TEAD-YAP inh 56
CN1CCCC(Oc2ccnc(C(=O)Nc3ccc4[nH]ncc4c3)c2)C1 (stereo not drawn)	TEAD-YAP inh 45
COc1ccc(-c2nc(NCCN(C(C)C)C(C)C)c3ncn(-c4ccsc4)c3n2)cc1	none
Cc1nc2sc(-c3ccccc3)cc2c2nnc(-c3ccccc3)n12	TEAD-YAP inh 91
COC(=O)c1c(C(=O)c2ccc(F)cc2)[nH]c2ccccc12	TEAD-YAP inh 50
CN1CCC/C1=C1/C(=O)N(c2ccccc2)N=C1N	none
CCOC(=O)CS(=O)(=O)c1ccc(C(=O)N2CCN(c3cc(C)ccc3C)CC2)cc1[N+](=O)[O-]	none
Cc1cc(=O)oc2cc(OCC(=O)Nc3cccc4ccccc34)ccc12	none
NS(=O)(=O)c1cccc(NS(=O)(=O)c2cccc([N+](=O)[O-])c2)c1	FBW7 activator 4.6
Cn1c(=O)c2c([nH]c(=S)n2C)n(C)c1=O	none
CCOC(=O)C1=C(C)N(CC(C)C)C(=O)/C1=C\c1ccccc1OCc1ccccc1	none
COc1ccc(-c2ccc(=O)n(CC3CCN(C(=O)C4CCCCC4)CC3)n2)cc1	none
